# In the supplement of paper PMC4022240:
# ± gives the standard deviation.
# T1: HaloTag-ATRX ADD domain (163-292)
# T1 chain: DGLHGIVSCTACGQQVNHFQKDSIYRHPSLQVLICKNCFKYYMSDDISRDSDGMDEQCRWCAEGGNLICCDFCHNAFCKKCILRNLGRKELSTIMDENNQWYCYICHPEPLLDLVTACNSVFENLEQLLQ
# How the values were obtained:
# Assay in all cases: peptide microarray binding signal (635 nm), min-max normalized on array (fraction of array maximum); higher = stronger binding
# Conditions in all cases: peptide region: H3 20-32
# [1] = target: T1, HaloTag-ATRX ADD domain (163-292)
# Outline: (§1)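 Triplicate spots of histone 13-mer peptide–cellulose conjugates with a Cy3 tracer were printed on nitrocellulose and probed for 1 h at 4°C with biotin-labelled HaloTag reader fusions (10 nM to 1 μM) plus streptavidin-Alexa Fluor 647 or rabbit histone antibodies (1:10,000 to 1:2,000) plus anti-rabbit Alexa 647. An Axon GenePix 4000B read the 635 nm channel. Binding signal is the spot-triplicate mean intensity after min-max scaling within each library.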
# [2] = target: HaloTag-ING2 PHD (mouse Ing2 200-280)
# Outline: as §1
# [3] = target: anti-H3K4me3 antibody ab8580
# Outline: as §1
# [4] = target: anti-H3K9me3 antibody ab8898
# Outline: as §1
# [5] = peptide modifications: H3K27ac, binder concentration: 1:2,000 dilution
# [6] = peptide modifications: H3K27ac, binder concentration: 1:10,000 dilution
# [7] = peptide modifications: H3K23me2 H3K27me1, binder concentration: 1:2,000 dilution
# [8] = peptide modifications: H3K23me2 H3K27me1, binder concentration: 1:10,000 dilution
# [9] = peptide modifications: H3K23me3 H3K27me2, binder concentration: 1:2,000 dilution
# [10] = peptide modifications: H3K23me3 H3K27me2, binder concentration: 1:10,000 dilution
# [11] = peptide modifications: H3K23me3 H3K27me3, binder concentration: 1:2,000 dilution
# [12] = peptide modifications: H3K23me3 H3K27me3, binder concentration: 1:10,000 dilution
# [13] = peptide modifications: H3K27ac H3S28ph, binder concentration: 1:2,000 dilution
# [14] = peptide modifications: H3K27ac H3S28ph, binder concentration: 1:10,000 dilution
binder,measurement,setting,value
LATKAARKSAPAT [H3 20-32 L A T K A A R Kac S A P A T],peptide microarray binding signal,"[1]; peptide modifications: H3K27ac, binder concentration: 50 nM",0.00542 ± 6.7e-05
same,peptide microarray binding signal,"[1]; peptide modifications: H3K27ac, binder concentration: 500 nM",0.00819 ± 0.00035
same,peptide microarray binding signal,"[2]; peptide modifications: H3K27ac, binder concentration: 10 nM",0.013 ± 0.00049
same,peptide microarray binding signal,"[2]; peptide modifications: H3K27ac, binder concentration: 100 nM",0.0498 ± 0.05
same,peptide microarray binding signal,[3]; [5],0.00461 ± 0.00054
same,peptide microarray binding signal,[3]; [6],0.00508 ± 0.00032
same,peptide microarray binding signal,[4]; [5],0.00281 ± 0.00022
same,peptide microarray binding signal,[4]; [6],0.002652 ± 2.3e-05
LATKAARKSAPAT [H3 20-32 L A T Kme2 A A R Kme S A P A T],peptide microarray binding signal,"[1]; peptide modifications: H3K23me2 H3K27me1, binder concentration: 50 nM",0.00715 ± 0.00054
same,peptide microarray binding signal,"[1]; peptide modifications: H3K23me2 H3K27me1, binder concentration: 500 nM",0.0135 ± 0.00043
same,peptide microarray binding signal,"[2]; peptide modifications: H3K23me2 H3K27me1, binder concentration: 10 nM",0.0174 ± 0.00096
same,peptide microarray binding signal,"[2]; peptide modifications: H3K23me2 H3K27me1, binder concentration: 100 nM",0.0216 ± 0.00093
same,peptide microarray binding signal,[3]; [7],0.00978 ± 0.0012
same,peptide microarray binding signal,[3]; [8],0.0104 ± 0.00071
same,peptide microarray binding signal,[4]; [7],0.00618 ± 0.00062
same,peptide microarray binding signal,[4]; [8],0.00628 ± 0.00021
LATKAARKSAPAT [H3 20-32 L A T Kme3 A A R Kme2 S A P A T],peptide microarray binding signal,"[1]; peptide modifications: H3K23me3 H3K27me2, binder concentration: 50 nM",0.00871 ± 0.00075
same,peptide microarray binding signal,"[1]; peptide modifications: H3K23me3 H3K27me2, binder concentration: 500 nM",0.0107 ± 0.0013
same,peptide microarray binding signal,"[2]; peptide modifications: H3K23me3 H3K27me2, binder concentration: 10 nM",0.0148 ± 0.0008
same,peptide microarray binding signal,"[2]; peptide modifications: H3K23me3 H3K27me2, binder concentration: 100 nM",0.0242 ± 0.0018
same,peptide microarray binding signal,[3]; [9],0.0639 ± 0.034
same,peptide microarray binding signal,[3]; [10],0.0807 ± 0.021
same,peptide microarray binding signal,[4]; [9],0.0464 ± 0.016
same,peptide microarray binding signal,[4]; [10],0.0257 ± 0.0034
LATKAARKSAPAT [H3 20-32 L A T Kme3 A A R Kme3 S A P A T],peptide microarray binding signal,"[1]; peptide modifications: H3K23me3 H3K27me3, binder concentration: 50 nM",0.00527 ± 0.00011
same,peptide microarray binding signal,"[1]; peptide modifications: H3K23me3 H3K27me3, binder concentration: 500 nM",0.00571 ± 0.00016
same,peptide microarray binding signal,"[2]; peptide modifications: H3K23me3 H3K27me3, binder concentration: 10 nM",0.0186 ± 0.00059
same,peptide microarray binding signal,"[2]; peptide modifications: H3K23me3 H3K27me3, binder concentration: 100 nM",0.0317 ± 0.00033
same,peptide microarray binding signal,[3]; [11],0.0764 ± 0.0055
same,peptide microarray binding signal,[3]; [12],0.116 ± 0.014
same,peptide microarray binding signal,[4]; [11],0.115 ± 0.01
same,peptide microarray binding signal,[4]; [12],0.08 ± 0.0081
LATKAARKSAPAT [H3 20-32 L A T K A A R Kac Sph A P A T],peptide microarray binding signal,"[1]; peptide modifications: H3K27ac H3S28ph, binder concentration: 50 nM",0.00903 ± 0.00081
same,peptide microarray binding signal,"[1]; peptide modifications: H3K27ac H3S28ph, binder concentration: 500 nM",0.0153 ± 0.0002
same,peptide microarray binding signal,"[2]; peptide modifications: H3K27ac H3S28ph, binder concentration: 10 nM",0.0221 ± 0.0015
same,peptide microarray binding signal,"[2]; peptide modifications: H3K27ac H3S28ph, binder concentration: 100 nM",0.0405 ± 0.0074
same,peptide microarray binding signal,[3]; [13],0.00951 ± 0.0017
same,peptide microarray binding signal,[3]; [14],0.0101 ± 0.0017
same,peptide microarray binding signal,[4]; [13],0.00536 ± 0.0021
same,peptide microarray binding signal,[4]; [14],0.00277 ± 6.4e-05
